The values that follow come from ChEMBL document CHEMBL3988442, “University of Dundee, Small-Polar-MMV Screening Library” (2021).

The structures appear in SMILES notation. For some of these results: Measured potencies and affinities stand elsewhere.

Common to all, as to design: scale not given: direction of the effect not stated beside the values
The target of assay [1] is Protein translocase subunit SecA (Escherichia coli (strain K12)) (UniProt P10408). Nature of the assay: Assay to Identify E. coli SecA ATPase Inhibitors. It counts as functional. The settings on record: 30 µM.
Protein translocase subunit SecA (Escherichia coli (strain K12)), sequence (P10408 whole entry): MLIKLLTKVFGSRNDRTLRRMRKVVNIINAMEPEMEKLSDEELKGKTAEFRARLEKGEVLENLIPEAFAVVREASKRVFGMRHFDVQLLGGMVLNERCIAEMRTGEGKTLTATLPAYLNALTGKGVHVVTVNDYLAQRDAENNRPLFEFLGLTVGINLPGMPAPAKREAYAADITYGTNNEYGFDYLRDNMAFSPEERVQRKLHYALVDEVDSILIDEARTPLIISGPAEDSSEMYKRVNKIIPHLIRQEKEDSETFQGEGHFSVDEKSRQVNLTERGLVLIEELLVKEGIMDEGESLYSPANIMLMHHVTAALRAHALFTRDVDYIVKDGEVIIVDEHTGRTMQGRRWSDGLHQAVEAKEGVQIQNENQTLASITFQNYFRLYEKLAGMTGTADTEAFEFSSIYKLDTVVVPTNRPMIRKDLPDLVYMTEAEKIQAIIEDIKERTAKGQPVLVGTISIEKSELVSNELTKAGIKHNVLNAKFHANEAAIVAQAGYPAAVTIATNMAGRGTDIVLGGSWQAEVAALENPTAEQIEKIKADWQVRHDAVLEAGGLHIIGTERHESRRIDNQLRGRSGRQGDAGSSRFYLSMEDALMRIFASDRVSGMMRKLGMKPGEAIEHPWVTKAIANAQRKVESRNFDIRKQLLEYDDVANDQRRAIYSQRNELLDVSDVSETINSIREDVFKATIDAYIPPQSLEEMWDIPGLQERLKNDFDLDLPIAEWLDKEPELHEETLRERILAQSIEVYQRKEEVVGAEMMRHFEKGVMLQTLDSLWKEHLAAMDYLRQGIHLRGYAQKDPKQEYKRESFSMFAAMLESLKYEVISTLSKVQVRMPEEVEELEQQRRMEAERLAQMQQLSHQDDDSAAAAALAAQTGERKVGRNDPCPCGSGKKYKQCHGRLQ
Assay [2] has as its target T1, Ubiquitin-activating enzyme e1, putative (Leishmania donovani (strain BPK282A1)) (UniProt E9BSI1).
T1 sequence (whole entry): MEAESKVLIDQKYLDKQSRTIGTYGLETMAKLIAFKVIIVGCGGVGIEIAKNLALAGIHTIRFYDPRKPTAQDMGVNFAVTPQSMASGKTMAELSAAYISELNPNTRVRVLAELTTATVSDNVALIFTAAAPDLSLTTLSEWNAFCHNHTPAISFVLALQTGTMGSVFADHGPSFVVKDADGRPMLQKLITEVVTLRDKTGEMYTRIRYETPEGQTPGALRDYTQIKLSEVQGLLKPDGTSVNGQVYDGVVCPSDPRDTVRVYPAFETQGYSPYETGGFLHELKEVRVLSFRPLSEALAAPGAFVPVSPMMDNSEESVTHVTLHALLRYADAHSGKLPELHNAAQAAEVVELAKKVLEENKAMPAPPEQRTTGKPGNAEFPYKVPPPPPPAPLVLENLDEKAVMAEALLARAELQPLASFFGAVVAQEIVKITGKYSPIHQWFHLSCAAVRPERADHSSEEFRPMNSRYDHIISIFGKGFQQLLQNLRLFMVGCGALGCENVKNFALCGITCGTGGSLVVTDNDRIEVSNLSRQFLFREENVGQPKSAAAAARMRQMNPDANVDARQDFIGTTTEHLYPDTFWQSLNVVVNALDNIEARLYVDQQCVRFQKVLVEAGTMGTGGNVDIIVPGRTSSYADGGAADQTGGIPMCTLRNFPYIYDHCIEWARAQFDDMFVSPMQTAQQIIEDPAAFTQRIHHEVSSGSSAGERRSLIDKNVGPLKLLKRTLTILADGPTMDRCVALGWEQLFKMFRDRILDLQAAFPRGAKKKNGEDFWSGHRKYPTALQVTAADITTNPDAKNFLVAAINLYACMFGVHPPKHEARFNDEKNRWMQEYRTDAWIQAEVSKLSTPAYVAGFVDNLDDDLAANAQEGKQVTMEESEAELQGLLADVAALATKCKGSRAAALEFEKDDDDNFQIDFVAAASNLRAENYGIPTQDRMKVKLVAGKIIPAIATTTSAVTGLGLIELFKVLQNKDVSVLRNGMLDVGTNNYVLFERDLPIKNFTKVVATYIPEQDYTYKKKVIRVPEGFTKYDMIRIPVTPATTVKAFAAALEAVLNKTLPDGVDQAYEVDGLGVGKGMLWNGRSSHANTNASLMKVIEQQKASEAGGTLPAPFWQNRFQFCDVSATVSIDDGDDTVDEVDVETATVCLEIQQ
Nature of the assay: Leishmania donovani Ubiquitin Activating Enzyme (LdE1). The following applies: 30 µM. The format is functional.

Assay [3] deals with AMP-activated protein kinase, AMPK (Homo sapiens) (UniProt P54646+O43741+P54619+Q9UGJ0+Q9Y478+Q13131+Q9UGI9). Nature of the assay: AMP-dependent Kinase enzyme assay. An in vitro enzyme assay that detects ADP turnover that is directly proportional to AMPK activity. This uses naive AMPK that is activated during the assay with MK-8722. The format is functional. The following applies: 30 µM.

For assay [4], the target named is Sialic acid-binding Ig-like lectin 9 (Homo sapiens) (UniProt Q9Y336). Nature of the assay: Hs-Siglec9 ALPHAscreen SOP 20170721. The following applies: 10 µM.
Sialic acid-binding Ig-like lectin 9 (Homo sapiens), sequence (Q9Y336 whole entry): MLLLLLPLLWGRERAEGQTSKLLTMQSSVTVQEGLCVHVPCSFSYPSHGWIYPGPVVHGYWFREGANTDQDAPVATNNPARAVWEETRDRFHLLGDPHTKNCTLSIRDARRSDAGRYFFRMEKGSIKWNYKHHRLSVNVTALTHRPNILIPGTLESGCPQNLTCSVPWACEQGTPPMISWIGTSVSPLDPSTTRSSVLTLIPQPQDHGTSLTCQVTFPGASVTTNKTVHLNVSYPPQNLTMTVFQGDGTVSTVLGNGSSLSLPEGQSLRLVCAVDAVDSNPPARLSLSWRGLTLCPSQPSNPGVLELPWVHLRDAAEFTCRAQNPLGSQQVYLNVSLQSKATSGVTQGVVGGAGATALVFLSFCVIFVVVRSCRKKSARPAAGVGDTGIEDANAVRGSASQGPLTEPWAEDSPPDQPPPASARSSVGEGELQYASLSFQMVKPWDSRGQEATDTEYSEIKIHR
For assay [5], the system named is Trypanosoma cruzi. Nature of the assay: Trypanosoma cruzi phosphomannomutase and mannose-1-phosphate guanylyltransferase assay. The settings on record: 10 µM. It counts as functional.
Assay [6] deals with T2, Arginase-2, mitochondrial (Homo sapiens) (UniProt P78540).
T2 sequence (whole entry): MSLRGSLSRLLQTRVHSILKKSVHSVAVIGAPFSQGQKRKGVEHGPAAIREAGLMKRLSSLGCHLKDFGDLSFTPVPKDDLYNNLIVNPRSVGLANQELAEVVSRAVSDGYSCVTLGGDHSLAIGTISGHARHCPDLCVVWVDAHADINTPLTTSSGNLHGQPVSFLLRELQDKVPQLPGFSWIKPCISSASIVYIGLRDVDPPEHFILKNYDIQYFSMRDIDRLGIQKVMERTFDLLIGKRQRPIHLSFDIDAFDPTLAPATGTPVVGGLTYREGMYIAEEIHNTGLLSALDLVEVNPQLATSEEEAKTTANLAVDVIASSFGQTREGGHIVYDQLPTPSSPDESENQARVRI
Nature of the assay: in vitro enzyme assay to detect the production of urea directly proportional to the activity of Arginase II. Further: in the data most compounds retested in dose-response had high values. The format is functional. The following applies: 33.3 µM.

For assay [7], the target named is T3, Proteasome subunit beta (Trypanosoma cruzi) (UniProt O96673).
T3 sequence (whole entry): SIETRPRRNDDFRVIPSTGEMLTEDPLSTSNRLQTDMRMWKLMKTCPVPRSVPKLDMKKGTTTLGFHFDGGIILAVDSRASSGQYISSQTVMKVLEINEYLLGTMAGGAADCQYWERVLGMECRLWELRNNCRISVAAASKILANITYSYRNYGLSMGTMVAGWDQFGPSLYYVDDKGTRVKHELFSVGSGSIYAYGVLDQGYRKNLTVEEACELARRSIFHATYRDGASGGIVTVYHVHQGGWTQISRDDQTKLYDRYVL
Nature of the assay: Trypanosoma cruzi proteasome chymotrypsin-like activity (TcProtChymo) assay. Further: in the data most compounds retested in dose-response had high values. The following applies: 9.37 µM. It counts as functional.

For assay [8], the species on record is Homo sapiens. The assay is described as follows: To identify inhibition of the IFN signalling (Jak-Stat) pathway via expression of an eGFP reporter gene under the control of an IFN-stimulated response element (ISRE) containing MxA promoter. The format is functional. The following applies: 30 µM.
For assay [9], the target named is T4, Tyrosyl-tRNA synthetase, putative (Trypanosoma cruzi (strain CL Brener)) (UniProt Q4DSP6).
T4 sequence (whole entry): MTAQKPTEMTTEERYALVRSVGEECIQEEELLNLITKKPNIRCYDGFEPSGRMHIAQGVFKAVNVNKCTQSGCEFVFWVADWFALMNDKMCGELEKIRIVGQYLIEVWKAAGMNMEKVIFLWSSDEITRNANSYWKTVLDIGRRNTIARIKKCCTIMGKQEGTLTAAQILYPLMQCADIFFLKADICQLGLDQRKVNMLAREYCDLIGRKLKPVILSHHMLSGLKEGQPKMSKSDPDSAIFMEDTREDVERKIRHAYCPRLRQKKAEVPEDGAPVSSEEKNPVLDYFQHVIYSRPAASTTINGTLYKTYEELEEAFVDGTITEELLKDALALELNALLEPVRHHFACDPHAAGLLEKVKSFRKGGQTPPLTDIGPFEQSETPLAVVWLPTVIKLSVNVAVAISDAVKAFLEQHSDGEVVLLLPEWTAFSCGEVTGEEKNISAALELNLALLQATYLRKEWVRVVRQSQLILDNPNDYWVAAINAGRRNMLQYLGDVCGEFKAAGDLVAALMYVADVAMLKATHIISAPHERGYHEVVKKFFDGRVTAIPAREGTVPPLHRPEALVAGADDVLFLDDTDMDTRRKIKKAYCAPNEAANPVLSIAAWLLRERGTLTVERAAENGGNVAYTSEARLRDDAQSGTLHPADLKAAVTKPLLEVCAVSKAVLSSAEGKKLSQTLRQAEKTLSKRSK
Nature of the assay: Trypanosoma cruzi tyrosyl tRNA synthetase (TcYRS) _High Tyrosine SOP. Further: in the data most compounds retested in dose-response had high values. The format is functional. The settings on record: 30 µM.

The target of assay [10] is T4, Tyrosyl-tRNA synthetase, putative (Trypanosoma cruzi (strain CL Brener)). Nature of the assay: Trypanosoma cruzi tyrosyl tRNA synthetase (TcYRS) SOP. The format is functional. The following applies: 30 µM.
Assay [11] concerns the target Chromo domain-containing protein 1 (Saccharomyces cerevisiae (strain ATCC 204508 / S288c) (Baker's yeast)) (UniProt P32657). The assay is described as follows: ScCHD-1 Enzyme Inhibition Assay. Further: in the data most compounds retested in dose-response had high values. It counts as functional. The following applies: 30 µM.

Chromo domain-containing protein 1 (Saccharomyces cerevisiae (strain ATCC 204508 / S288c) (Baker's yeast)), sequence (P32657 whole entry, the tested form may be a part): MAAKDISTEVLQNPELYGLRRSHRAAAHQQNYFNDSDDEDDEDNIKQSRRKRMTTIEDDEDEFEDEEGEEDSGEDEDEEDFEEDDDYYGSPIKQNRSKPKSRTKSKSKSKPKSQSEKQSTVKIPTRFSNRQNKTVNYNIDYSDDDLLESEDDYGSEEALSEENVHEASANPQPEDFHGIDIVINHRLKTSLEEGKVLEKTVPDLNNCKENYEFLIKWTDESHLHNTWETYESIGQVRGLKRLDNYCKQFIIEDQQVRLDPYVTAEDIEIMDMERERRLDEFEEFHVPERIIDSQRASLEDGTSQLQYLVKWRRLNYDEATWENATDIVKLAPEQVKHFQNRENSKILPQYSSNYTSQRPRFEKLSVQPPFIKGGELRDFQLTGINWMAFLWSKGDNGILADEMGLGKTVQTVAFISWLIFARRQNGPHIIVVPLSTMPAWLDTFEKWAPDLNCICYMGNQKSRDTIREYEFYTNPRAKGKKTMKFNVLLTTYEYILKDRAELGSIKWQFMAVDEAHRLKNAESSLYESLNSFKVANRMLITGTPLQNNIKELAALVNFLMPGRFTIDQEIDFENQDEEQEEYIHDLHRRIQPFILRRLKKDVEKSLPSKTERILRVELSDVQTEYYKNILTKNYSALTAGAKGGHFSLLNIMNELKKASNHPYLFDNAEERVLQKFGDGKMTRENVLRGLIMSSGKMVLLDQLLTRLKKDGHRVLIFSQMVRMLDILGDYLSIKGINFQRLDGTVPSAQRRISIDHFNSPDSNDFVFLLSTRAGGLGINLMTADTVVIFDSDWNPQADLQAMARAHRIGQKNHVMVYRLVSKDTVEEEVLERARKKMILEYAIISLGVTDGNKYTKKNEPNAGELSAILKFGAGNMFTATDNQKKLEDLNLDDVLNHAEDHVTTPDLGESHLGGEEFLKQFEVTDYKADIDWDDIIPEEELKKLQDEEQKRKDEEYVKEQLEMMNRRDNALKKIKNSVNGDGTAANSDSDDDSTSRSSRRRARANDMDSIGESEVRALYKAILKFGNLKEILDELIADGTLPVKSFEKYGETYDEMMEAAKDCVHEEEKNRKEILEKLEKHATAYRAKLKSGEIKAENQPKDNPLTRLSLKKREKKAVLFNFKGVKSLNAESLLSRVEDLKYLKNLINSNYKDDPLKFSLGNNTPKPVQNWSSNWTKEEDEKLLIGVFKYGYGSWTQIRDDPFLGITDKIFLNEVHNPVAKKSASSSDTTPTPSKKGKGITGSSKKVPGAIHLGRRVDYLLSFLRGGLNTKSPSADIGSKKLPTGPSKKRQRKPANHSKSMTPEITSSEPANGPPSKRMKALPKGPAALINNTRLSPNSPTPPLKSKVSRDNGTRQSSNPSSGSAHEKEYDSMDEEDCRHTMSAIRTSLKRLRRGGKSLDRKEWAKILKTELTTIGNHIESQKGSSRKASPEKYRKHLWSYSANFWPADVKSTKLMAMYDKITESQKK

Take `O=C(COc1coc(CN2CCCCC2)cc1=O)Nc1ccc(Cl)cc1`: the Percent Effect in assay [1] is -3.05%; in [2], 1.33%; in assay [3], 4.41%; in [4], 7%; in assay [5], -0.982%; in assay [6], -7.92%. Besides, the Percent Effect is 6.1% in assay [7]; -11.6% in [8]; 6.35% in assay [9]; 10.3% in assay [10]; 0.832% in assay [11].
As to `CCc1csc(C2CCCN(C(=O)c3cnn(CC)c3)C2)n1` (stereo unspecified), the Percent Effect was -1.78% in assay [1]; -2.63% in assay [2]; 68.6% in assay [3]; -1.18% in assay [4]; -1.46% in assay [5]; 3.55% in assay [6]. In addition, the Percent Effect in assay [7] was 6.04%; in assay [8] it was 6.86%; in assay [9], 3.19%; in assay [10] it was -2.6%; in assay [11], -7.82%.
Turning to `CC(C)(C)c1nnc(CN2CCOC(Cn3cccn3)C2)o1` (stereo unspecified), the Percent Effect was -3.67% in [1]; 15.2% in assay [2]; -3.73% in assay [3]; 9.59% in assay [4]; 5.38% in assay [5]; 1.9% in [6]. Further, the Percent Effect in [7] is 5.16%; in [8], 14.4%; in assay [9], 5.42%; in [10], 16.5%; in assay [11] it was -5.63%.
On to `CN1CCN(C(=O)c2ccc(=O)n(C)c2)c2ccccc21`, for which the Percent Effect is -6.34% in [1]; 18.9% in assay [2]; -11% in assay [3]; 20.6% in assay [4]; 3.25% in [5]; -0.554% in assay [6]. Further, the Percent Effect in assay [7] was 2.51%; in assay [8], 6.73%; in [9], 16.8%; in assay [10] it was 25.6%; in assay [11], -6.38%.
`CC(C)c1nc(CN(C)C2CCN(Cc3nc(C4CC4)no3)C2)no1` (stereo unspecified): the Percent Effect in assay [1] was 4.92%; in [2], 11%; in assay [3], -9.72%; in [4], 4.44%; in assay [5] it was -8.42%; in assay [6], 1.36%. In addition, the Percent Effect in assay [7] was 18.8%; in assay [8] it was 22.3%; in [9], 3.23%; in assay [10] it was 10%; in [11], -6.06%.
Consider `COc1ccc(F)cc1S(=O)(=O)NCC(c1cccn1C)N(C)C` (stereo unspecified), for which the Percent Effect is -3.57% in assay [1]; 8.22% in assay [2]; -1.87% in assay [3]; -2.56% in [4]; 0.196% in assay [5]; 3.64% in assay [6]. The Percent Effect in [7] is 11.5%; in [8] it was 7.4%; in [9], 7.53%; in [10], 20%; in [11], -6.57%.
`O=C(CCn1ccccc1=O)Nc1ccc(I)cc1`: the Percent Effect in assay [1] was -2.63%; in assay [2], 2.7%; in assay [3], -7.9%; in assay [4], 21.2%; in assay [5], 0.684%; in assay [6], -0.248%. Also, the Percent Effect was determined as 16.6% in [7]; 5.89% in [8]; 1.07% in [9]; 6.17% in assay [10]; 6.86% in assay [11].
Regarding `Cc1cc(C)n(CC2CCCN2CC(=O)N(C)Cc2cnn(C)c2)n1` (stereo unspecified), the Percent Effect in assay [1] is -5.54%; in [2] it was 8.11%; in [3] it was -10.7%; in [4], 3.9%; in [5], 1.04%; in [6], -4.01%. For the same compound, the Percent Effect is 13% in assay [7]; 9.55% in [8]; 6.4% in assay [9]; 13.6% in [10]; -11.6% in assay [11].
`O=C(CCc1ccccc1)Nc1ncccc1OC(F)F`: the Percent Effect is -2.62% in assay [1]; 6.94% in assay [2]; -0.321% in [3]; -1.86% in assay [4]; -3.4% in assay [5]; -0.883% in assay [6]. In addition, the Percent Effect in assay [7] was 13.5%; in assay [8], -3.51%; in assay [9] it was 1.05%; in assay [10], 0%; in assay [11], -2.3%.
For the compound `Cc1nc(C2CCCCN2C(=O)c2ccccc2)ncc1C(=O)N(C)C` (stereo unspecified), the Percent Effect in assay [1] is 0.833%; in assay [2], -5.33%; in assay [3], 7.56%; in [4] it was 0.633%; in assay [5], -1.97%; in [6], 4.89%. The Percent Effect in [7] was 0.0881%; in assay [8], 10.8%; in [9] it was 1.06%; in assay [10], 1.28%; in assay [11], 0.34%.
Turning to `CCN(Cc1ccc2c(c1)OCCO2)C(=O)NC(C)Cn1ccnc1` (stereo unspecified), the Percent Effect in assay [1] was -0.244%; in [2], 23.4%; in [3], -1.99%; in [4] it was -9.3%; in assay [5], -9.74%; in assay [6] it was 3.56%. In addition, the Percent Effect in assay [7] was 10.8%; in assay [8], 19.8%; in assay [9], 3.88%; in assay [10], 9.76%; in assay [11], -7.71%.
